Measurements taken from PubChem BioAssay (NCATS).
Inconclusive results are not listed. Activity calls are given as the source filed them. Unless noted, how the calls were made is not given here.

Legend:
[1] = qHTS profiling of the MIPE4 collection as inhibitors of Plasmodium falciparum (3D7) proliferation (AID 743344);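 further: scaled between DMSO vehicle wells and 0.29 µM artemisinin as full inhibition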; settings: P. falciparum 3D7 in erythrocytes, SYBR Green DNA fluorescence, 72 h; at 28.5 µM unless noted
Summary of the method: (§1)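 Parasite DNA was quantified by SYBR Green I fluorescence (ex 485, em 535 nm) after overnight lysis in saponin/Triton buffer at room temperature. Cultures at 0.3% parasitemia and 2.5% hematocrit were first exposed to compound for 72 h at 37 C; signals were normalised to artemisinin (0.29 uM) and vehicle wells.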

[2] = qHTS profiling of the MIPE4 collection as inhibitors of Plasmodium falciparum (DD2) proliferation (AID 743345); settings: P. falciparum Dd2 in erythrocytes, SYBR Green DNA, 72 h; at 28.5 µM unless noted
Summary of the method: as §1

[3] = qHTS profiling of the MIPE4 collection as inhibitors of Plasmodium falciparum (DD2) proliferation (Rep 2) (AID 743346); settings: P. falciparum Dd2 in erythrocytes, SYBR Green DNA, 72 h; at 28.5 µM unless noted
Summary of the method: as §1

[4] = qHTS profiling of the MIPE4 collection as inhibitors of Plasmodium falciparum (HB3) proliferation (AID 743347);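 further: plate controls were DMSO vehicle wells for no effect and artemisinin wells for full effect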; settings: P. falciparum HB3 in erythrocytes, SYBR Green DNA, 72 h; at 28.5 µM unless noted
Summary of the method: as §1

[5] = High-throughput drug toxicity screening in the BPDCN cell line Gen2.2 (AID 1224824); settings: Gen2.2 BPDCN cells; at 45.8 µM (top of the series) unless noted;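 further: cells exposed to compounds for 48 h before reading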
Summary of the method: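 Gen2.2 cells, 500 per well in phenol red-free RPMI with 10% FBS, exposed to compounds 48 h at 37 C, 5% CO2; viability by CellTiter-Glo luminescence. Percent activity scaled to DMSO (100%) and 9.2 uM bortezomib final (0%).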

[6] = High-throughput drug toxicity screening in the BPDCN cell line Cal-1 (AID 1224825); settings: Cal-1 BPDCN cell viability, qHTS; at 45.8 µM (top of the series) unless noted
Summary of the method: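 CellTiter-Glo luminescence after 48 h compound exposure; percent activity scaled with DMSO as 100% and bortezomib (9.2 uM final) as 0%. Cal-1 cells seeded at 500/well in RPMI, 10% FBS, no phenol red.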

[7] = qHTS assay for measurement of the activity of small molecule inhibitors on Zika virus induced Caspase-3 activity in human iPSC derived neural progenitor cells (hNPCs) (AID 1224857; active means well fitted inhibition curve with a large enough effect; further: % of control where 0% means no effect; nearly all actives have a fitted effect of over 65% in size)
Summary of the method: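 Caspase-3/7 induction by a 6-hour ZIKV infection was quantified with a luminescent Caspase-Glo 3/7 reagent incubated 30 minutes at room temperature. Compounds were preincubated with hNPCs for 1 hour; inhibition was calculated against uninfected and infected control wells.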

[8] = qHTS assay for measurement of the activity of small molecule inhibitors on Zika virus induced Caspase-3 activity in human astrocytoma cells (AID 1224859; active means well fitted inhibition curve with a large enough effect;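 further: plate controls were ZIKV-infected untreated cells for no effect and uninfected cells for full effect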)
Summary of the method: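 In SNB-19 cells plated at 250 cells/well and grown 16-20 h, compounds were applied 1 h before ZIKV (2 FFU/cell). Six hours later caspase-3/7 luminescence was recorded.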

[9] = qHTS Screen of the MIPE 4.0 Collection Against Ewings Sarcoma (RDES) (AID 1259252; active means well fitted inhibition curve with a large enough effect; further: nearly all actives have a fitted effect of over 35% in size; further: potency means the concentration at half of the fitted maximal effect)
Summary of the method: (§2)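 Viability screen: 48 h incubation at 37C, 95% humidity, 5% CO2 with serially titrated compound, followed by CellTiter-Glo readout.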

[10] = qHTS Screen of the MIPE 4.0 Collection Against Ewings Sarcoma (TC71) (AID 1259253; active means well fitted inhibition curve with a large enough effect; further: nearly all actives have a fitted effect of over 40% in size; further: potency means the concentration at half of the fitted maximal effect)
Summary of the method: as §2

[11] = qHTS Screen of the MIPE 4.0 Collection Against Ewings Sarcoma (EW8) (AID 1259255; active means well fitted inhibition curve with a large enough effect; further: nearly all actives have a fitted effect of over 35% in size; further: potency means the concentration at half of the fitted maximal effect;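 on viability: 100% = DMSO-treated cells and 0% = medium-only wells without cells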)
Summary of the method: as §2

Structure (SMILES) | parasite growth, % of DMSO control [1] [%] | parasite growth remaining, % of DMSO control (lower = more inhibition) [2] [%] | parasite growth, % of control (lower = inhibition) [3] [%] | growth, % of control [4] [%] | cell viability, % of control (lower = more cytotoxic) [5] [%] | viability (% of control) [6] [%] | Potency [7] | Potency [8] | Potency [9] | Potency [10] | Potency [11]
O=C(O)C=Cc1ccc(Cn2ccnc2)cc1 | 90.5 | 100 | 96.2 | 95.1 | 243 | 124 | inactive | inactive | inactive | inactive | inactive
C[C@H](NCc1ccc(OCc2cccc(F)c2)cc1)C(N)=O | 8.15 | 6.14 | 12.8 | 3.17 | 13.6 | 4.81 | inactive | inactive | 14.8 µM (active) | 14.8 µM (active) | 8.33 µM (active)
CCCCCCCCc1ccc(CCC(N)(CO)CO)cc1 | 9.21 | 14.6 | 24.2 | 4.09 | 4.54 | 3.28 | inactive | inactive | 23.5 µM (active) | 20.9 µM (active) | 20.9 µM (active)
Cn1cc(C=CC(=O)c2cccc(F)c2)cc1C=CC(=O)NO | 69.1 | 90.9 | 56.3 | 99.1 | 7.04 | 4.87 | inactive | inactive | 23.5 µM (active) | 18.7 µM (active) | 16.6 µM (active)
CCOC(=O)C=C[C@H](C[C@@H]1CCNC1=O)NC(=O)[C@@H](CC(=O)[C@@H](NC(=O)c1cc(C)on1)C(C)C)Cc1ccc(F)cc1 | 22 | 98.4 | 41.1 | 37.6 | 74.1 | 107 | inactive | inactive | inactive | inactive | inactive
COc1ccc(Nc2nccc(NCCO)n2)cc1 | 67.2 | 94.8 | 83.3 | 87.1 | 195 | 111 | inactive | inactive | inactive | inactive | inactive
CN1CCCN(C(=O)c2cccc(-c3ccc(C=C4C(=O)Nc5ccc(Cl)cc54)o3)c2)CC1 | 3.74 | 5.68 | 6.52 | 4.36 | 9.19 | 2.05 | inactive | inactive | 20.9 µM (active) | 16.6 µM (active) | 10.5 µM (active)
CCN(C(=O)c1c(O)c2c(Cl)cccc2n(C)c1=O)c1ccccc1 | 94.2 | 108 | 78.3 | 102 | 112 | 20.2 | inactive | inactive | inactive | inactive | inactive
